# Values without a mark were called inactive. Inconclusive results are not listed. A call without a number means that no potency is given here. Activity calls are given as the source filed them. Unless noted, calls follow the shape of the dose curve; as a rule, active = well fitted curve in the direction sought with a large enough effect; inconclusive = small, poorly fitted or top-dose-only effect, or another doubt; inactive = no such curve, though single readings can be large; an effect the other way counts as inactive or inconclusive.
# Columns and labels:
# [1] = qHTS assay for measurement of the activity of small molecule inhibitors on Zika virus induced Caspase-3 activity in human iPSC derived neural progenitor cells (hNPCs) (AID 1224857); also: nearly all actives have a fitted effect of over 65% in size
# How it was run: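 Human iPSC-derived neural progenitor cells pretreated 1 hr with compounds, then infected with Zika virus (2 FFU/cell) for 6 hours at 37 C. Caspase-3/7 measured by Caspase-Glo luminescence; % inhibition calculated from induction scaled to uninfected (0%) and infected (100%) wells.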
# [2] = qHTS assay for measurement of the activity of small molecule inhibitors on Zika virus induced Caspase-3 activity in human astrocytoma cells (AID 1224859)
# How it was run: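 SNB-19 astrocytoma cells, 250/well, pretreated 1 h with compounds, then Zika virus at 2 FFU/cell for 6 h at 37 C; Caspase-Glo 3/7 luminescence after 30 min; percent inhibition normalised to uninfected and infected controls.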
# [3] = qHTS assay to identify small molecule inhibitors of chordoma cells - UCH-1 (AID 1259355); also: nearly all actives have a fitted effect of over 55% in size
# How it was run: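 A 48hr growth-inhibition format: each drug tested at 15 concentrations together with added auranofin, camptothecin, doxorubicin, rubitecan and topotecan, with cell viability quantified as CellTiter-Glo luminescence.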
# [4] = qHTS assay to identify small molecule inhibitors of chordoma cells - UCH-2 (AID 1259356); also: series mostly up to about 46 µM
# [5] = target: Atrial natriuretic peptide receptor 1 (Homo sapiens) (UniProt P16066); experiment: Natriuretic polypeptide receptor (hNpr1) antagonism - Pilot screen (AID 1347049; calls by dose curve;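 also: HEK293 cells with hNpr1 and GloSensor cGMP luciferase stimulated by 0.1 nM hNppA; agonist-evoked cGMP luminescence read 20 min after hNppA addition; series mostly up to about 58 µM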)
# How it was run: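 Cells expressing receptor plus cGMP biosensor are seeded and incubated overnight at 37C, then loaded with GloSensor reagent (2% final) at room temperature for 2 h. Library compounds go on for 30 min. A pre-read precedes agonist (hNppA, 0.1 nM final) and a 20-min readout.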
# [6] = target: Atrial natriuretic peptide receptor 2 (Homo sapiens) (UniProt P20594); experiment: Natriuretic polypeptide receptor (hNpr2) antagonism - Pilot subtype selectivity assay (AID 1347050; calls by dose curve)
# How it was run: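 Read-out: GloSensor luminescence (CCD imager), baseline vs post-stimulation. HEK293 cells expressing hNpr2; compounds pre-incubated 30-50 min at ambient temperature; hNppC 1 nM final, 20 min.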
# [7] = target: T1, Tyrosine-protein phosphatase non-receptor type substrate 1 (Homo sapiens) + Leukocyte surface antigen CD47 (Homo sapiens) (UniProt P78324+Q08722); experiment: CD47-SIRPalpha protein protein interaction - LANCE assay qHTS validation (AID 1347057; active = well fitted curve in the direction sought with a large enough effect in the signal ratio, with a control signal flat, not every such curve was filed as active; the % refers to the signal ratio; also: series mostly up to about 38 µM)
# How it was run: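 Inhibition of soluble CD47/SIRPalpha ectodomain association by titrated compounds, measured as 665/615 nm time-resolved FRET ratio after sequential 30 min room-temperature incubations.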
# [8] = target: T1, Tyrosine-protein phosphatase non-receptor type substrate 1 (Homo sapiens) + Leukocyte surface antigen CD47 (Homo sapiens); experiment: CD47-SIRPalpha protein protein interaction - HTRF assay qHTS validation (AID 1347058; active = well fitted curve in the direction sought with a large enough effect in the signal ratio, not every such curve was filed as active; the % refers to the signal ratio; also: series mostly up to about 38 µM)
# How it was run: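 Soluble extracellular domains (6His-CD47, Avi-tag-biotinylated SIRPalpha) in PBS pH 7.4 with 0.05% IGEPAL CA-630. Compounds were preincubated 30 min at RT with CD47 and anti-His-Eu, then SIRPalpha and SAV-XL665 were added. TR-FRET 665/615 ratio.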
# [9] = target: T1, Tyrosine-protein phosphatase non-receptor type substrate 1 (Homo sapiens) + Leukocyte surface antigen CD47 (Homo sapiens); experiment: CD47-SIRPalpha protein protein interaction - Alpha assay qHTS validation (AID 1347059);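 also: bead proximity luminescence from CD47 binding SIRPalpha after compound preincubation with SIRPalpha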
# How it was run: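 In PBS (pH 7.4) with 0.05% IGEPAL CA-630, compound is preincubated with biotin-Avi-SIRPalpha ectodomain before His-CD47 ectodomain and affinity beads are added. Light-protected room-temperature incubations; AlphaScreen readout.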
# [10] = target: Parathyroid hormone/parathyroid hormone-related peptide receptor (Homo sapiens) (UniProt Q03431); experiment: qHTS for PTHR1 Agonists: Optimization Screen against the NCGC LOPAC library (AID 1347079);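 also: GloSensor cAMP luminescence in HEK-293 GP2 cells expressing human PTHR1 with IBMX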
# How it was run: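 HEK-293 GP2 cells, PTHR1 + GloSensor cAMP; 3000 cells/well, o/n. Luciferin + IBMX 0.5mM each (stock), 1 hr 37C. Cpd titration, 1 hr 37C. Lum after 15 min RT. Ctrl M-PTH(1-15) top 10uM.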
# [11] = qHTS of pediatric cancer cell lines to identify multiple opportunities for drug repurposing: Primary screen for SJ-GBM2 cells (AID 1347091); also: potency is read from the fitted curve at half-maximal effect
# How it was run: (§1)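 Eight- or eleven-point concentration series, 48 h treatment at 37 degrees C in growth media; readout CellTiter-Glo luminescence. Potency and efficacy were taken from the concentration-response curves.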
# [12] = P-glycoprotein substrates identified in KB-8-5-11 adenocarcinoma cell line, qHTS therapeutic library screen (AID 1346987); also: nearly all actives have a fitted effect of over 65% in size; also: potency is read from the fitted curve at half-maximal effect
# How it was run: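 Compounds are pinned in dose-response onto KB-8-5-11 cells (500 cells/well, colchicine-free medium) and left 72 h at 37 degree C. CellTiter-Glo luminescence then yields AC50 values.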
# [13] = NS1 protein of Zika virus - qHTS assay to identify small molecule inhibitors in human HEK 293 cells (AID 1347053); also: series mostly up to about 46 µM; nearly all actives have a fitted effect of over 55% in size
# How it was run: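 Compound-treated (1 h pre-infection) HEK 293 cells infected with ZIKV MR766, MOI = 0.5; after 24 h at 37 C, NS1 read by TR-FRET; data normalized to uninfected and infected controls.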
# [14] = qHTS of pediatric cancer cell lines to identify multiple opportunities for drug repurposing: Primary screen for TC32 cells (AID 1347089); also: nearly all actives have a fitted effect of over 60% in size; also: potency is read from the fitted curve at half-maximal effect
# How it was run: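 Luminescent CellTiter-Glo read-out of metabolically active TC32 cells after 48 h compound exposure. Primary: MIPE 11-point, 0.78 nM–46 µM; NPC 8-point, 0.59 nM–46 µM. Confirmatory: 11-point dilutions.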
# [15] = qHTS of pediatric cancer cell lines to identify multiple opportunities for drug repurposing: Primary screen for DAOY cells (AID 1347090); also: nearly all actives have a fitted effect of over 55% in size; also: potency is read from the fitted curve at half-maximal effect
# How it was run: as §1
# [16] = Natriuretic polypeptide receptor (hNpr1) antagonism - Pilot counterscreen GloSensor control cell line (AID 1347045; calls by dose curve; also: series mostly up to about 38 µM)
# How it was run: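 Control counterscreen: luciferase cGMP-biosensor HEK293 cells (no Npr1) received compound for 30 min at room temperature after GloSensor substrate loading. Luminescence was measured before and 20 min after soluble guanylyl cyclase activation by 50 uM nitroprusside.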
# Parathyroid hormone/parathyroid hormone-related peptide receptor (Homo sapiens), sequence (Q03431 whole entry, looked up): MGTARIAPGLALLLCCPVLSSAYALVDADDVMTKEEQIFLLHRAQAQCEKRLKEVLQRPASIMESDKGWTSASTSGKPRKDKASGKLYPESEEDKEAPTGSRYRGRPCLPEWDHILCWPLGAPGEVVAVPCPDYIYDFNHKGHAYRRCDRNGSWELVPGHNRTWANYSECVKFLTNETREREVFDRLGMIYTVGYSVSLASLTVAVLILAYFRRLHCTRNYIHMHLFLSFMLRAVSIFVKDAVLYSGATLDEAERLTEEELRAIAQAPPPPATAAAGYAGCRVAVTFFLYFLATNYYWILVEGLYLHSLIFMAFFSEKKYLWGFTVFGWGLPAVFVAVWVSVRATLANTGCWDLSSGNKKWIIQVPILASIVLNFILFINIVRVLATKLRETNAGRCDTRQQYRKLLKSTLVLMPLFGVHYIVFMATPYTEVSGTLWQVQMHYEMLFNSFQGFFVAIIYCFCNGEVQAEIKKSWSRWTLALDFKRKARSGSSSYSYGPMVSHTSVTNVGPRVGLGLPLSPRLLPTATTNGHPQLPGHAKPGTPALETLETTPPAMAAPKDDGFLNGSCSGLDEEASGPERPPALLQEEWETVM
# T1 sequence (P78324 whole entry, looked up, the tested form may be a part): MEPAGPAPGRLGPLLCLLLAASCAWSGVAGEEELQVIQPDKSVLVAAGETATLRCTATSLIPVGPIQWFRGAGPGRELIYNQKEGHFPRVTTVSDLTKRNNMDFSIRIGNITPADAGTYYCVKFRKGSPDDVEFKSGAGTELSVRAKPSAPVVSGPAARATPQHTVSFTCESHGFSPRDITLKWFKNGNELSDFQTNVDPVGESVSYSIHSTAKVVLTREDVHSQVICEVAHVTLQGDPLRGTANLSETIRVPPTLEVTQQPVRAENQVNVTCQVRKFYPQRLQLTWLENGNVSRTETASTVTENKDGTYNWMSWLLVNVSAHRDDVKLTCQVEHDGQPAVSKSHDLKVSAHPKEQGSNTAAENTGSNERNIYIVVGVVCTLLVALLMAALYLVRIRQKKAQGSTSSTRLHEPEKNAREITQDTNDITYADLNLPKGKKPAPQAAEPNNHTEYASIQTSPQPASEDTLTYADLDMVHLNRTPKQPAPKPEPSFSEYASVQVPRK
# T1 sequence (Q08722 whole entry, looked up, the tested form may be a part): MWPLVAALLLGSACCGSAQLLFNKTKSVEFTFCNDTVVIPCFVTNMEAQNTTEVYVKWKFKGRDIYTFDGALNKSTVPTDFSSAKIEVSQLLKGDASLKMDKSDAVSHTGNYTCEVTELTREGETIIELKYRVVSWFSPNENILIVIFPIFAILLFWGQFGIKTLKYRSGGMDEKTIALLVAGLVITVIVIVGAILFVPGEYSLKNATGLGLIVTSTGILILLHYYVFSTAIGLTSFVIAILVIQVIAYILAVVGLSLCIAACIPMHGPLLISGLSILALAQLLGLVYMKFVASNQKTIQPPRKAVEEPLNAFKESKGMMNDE
# Atrial natriuretic peptide receptor 1 (Homo sapiens), sequence (P16066 whole entry, looked up): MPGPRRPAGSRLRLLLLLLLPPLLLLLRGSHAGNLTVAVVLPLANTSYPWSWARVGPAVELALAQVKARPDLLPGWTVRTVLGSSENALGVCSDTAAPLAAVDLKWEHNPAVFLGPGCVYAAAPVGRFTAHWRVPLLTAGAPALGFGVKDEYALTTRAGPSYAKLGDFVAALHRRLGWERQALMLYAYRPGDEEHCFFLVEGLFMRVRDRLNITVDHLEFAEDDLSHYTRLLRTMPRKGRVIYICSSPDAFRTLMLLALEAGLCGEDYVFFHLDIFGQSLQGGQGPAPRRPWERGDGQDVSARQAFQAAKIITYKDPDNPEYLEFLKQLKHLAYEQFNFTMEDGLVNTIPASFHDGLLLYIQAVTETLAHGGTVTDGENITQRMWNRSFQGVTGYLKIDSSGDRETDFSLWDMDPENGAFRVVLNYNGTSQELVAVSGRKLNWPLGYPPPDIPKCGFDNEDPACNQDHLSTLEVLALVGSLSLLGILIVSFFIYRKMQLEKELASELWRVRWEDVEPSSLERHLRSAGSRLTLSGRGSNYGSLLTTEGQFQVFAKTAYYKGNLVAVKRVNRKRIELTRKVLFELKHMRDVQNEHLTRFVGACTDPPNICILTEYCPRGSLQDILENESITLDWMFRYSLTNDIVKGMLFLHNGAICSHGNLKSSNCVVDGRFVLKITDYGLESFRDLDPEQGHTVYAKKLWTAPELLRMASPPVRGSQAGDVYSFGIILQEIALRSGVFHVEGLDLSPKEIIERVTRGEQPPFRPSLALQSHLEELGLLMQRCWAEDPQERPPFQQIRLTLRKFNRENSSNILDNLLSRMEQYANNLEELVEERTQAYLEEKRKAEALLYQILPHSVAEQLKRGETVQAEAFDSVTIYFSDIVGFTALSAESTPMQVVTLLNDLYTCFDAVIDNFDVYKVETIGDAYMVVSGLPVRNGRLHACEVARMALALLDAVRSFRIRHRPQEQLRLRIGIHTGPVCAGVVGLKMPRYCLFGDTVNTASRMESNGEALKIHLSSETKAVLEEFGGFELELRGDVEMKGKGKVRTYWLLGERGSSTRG
# Atrial natriuretic peptide receptor 2 (Homo sapiens), sequence (P20594 whole entry, looked up): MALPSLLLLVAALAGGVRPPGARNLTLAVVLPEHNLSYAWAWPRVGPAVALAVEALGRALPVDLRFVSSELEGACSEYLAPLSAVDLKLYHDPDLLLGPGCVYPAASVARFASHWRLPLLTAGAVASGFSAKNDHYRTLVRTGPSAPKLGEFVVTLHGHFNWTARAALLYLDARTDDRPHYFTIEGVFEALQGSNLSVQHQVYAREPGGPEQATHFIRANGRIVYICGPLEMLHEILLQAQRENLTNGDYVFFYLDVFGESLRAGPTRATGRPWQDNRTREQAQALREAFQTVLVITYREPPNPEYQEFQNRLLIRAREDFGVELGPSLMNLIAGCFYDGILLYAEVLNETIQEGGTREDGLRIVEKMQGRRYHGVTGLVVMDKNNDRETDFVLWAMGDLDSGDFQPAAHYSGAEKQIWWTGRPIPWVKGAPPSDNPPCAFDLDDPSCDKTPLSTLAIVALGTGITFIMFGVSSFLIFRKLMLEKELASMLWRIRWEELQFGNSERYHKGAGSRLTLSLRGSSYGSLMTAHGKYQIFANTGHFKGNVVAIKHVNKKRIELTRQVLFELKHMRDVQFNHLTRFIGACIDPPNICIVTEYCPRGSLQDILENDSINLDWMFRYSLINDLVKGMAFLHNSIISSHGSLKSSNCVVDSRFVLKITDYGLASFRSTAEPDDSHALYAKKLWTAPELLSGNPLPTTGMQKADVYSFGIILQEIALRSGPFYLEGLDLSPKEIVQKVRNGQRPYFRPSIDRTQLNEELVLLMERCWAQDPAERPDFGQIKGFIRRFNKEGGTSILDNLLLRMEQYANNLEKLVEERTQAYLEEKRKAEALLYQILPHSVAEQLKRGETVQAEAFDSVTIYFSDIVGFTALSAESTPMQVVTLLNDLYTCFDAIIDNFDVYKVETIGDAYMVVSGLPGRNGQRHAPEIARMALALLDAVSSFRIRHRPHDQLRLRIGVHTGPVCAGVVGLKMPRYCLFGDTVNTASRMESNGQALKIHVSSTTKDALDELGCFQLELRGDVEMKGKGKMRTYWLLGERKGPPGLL
SMILES,outcome [1],outcome [2],Potency [3],Potency [4],Potency [5],Potency [6],outcome [7],outcome [8],Potency [9],outcome [10],Potency [11],Potency [12],outcome [13],Potency [14],Potency [15],Potency [16]
COC(=O)C1=C(C)NC(C)=C(C(=O)OC(C)(C)CN(C)CCC(c2ccccc2)c2ccccc2)C1c1cccc([N+](=O)[O-])c1 (configuration not stated),inactive,inactive,inactive,inactive,inactive,inactive,inactive,inactive,inactive,inactive,inactive,,,,,
CCCOc1ccccc1-c1nc2n[nH]nc2c(=O)[nH]1,,inactive,inactive,inactive,inactive,inactive,inactive,inactive,inactive,inactive,inactive,inactive,inactive,inactive,inactive,
CC(C)(Oc1ccc(CCNC(=O)c2ccc(Cl)cc2)cc1)C(=O)O,,inactive,inactive,inactive,inactive,inactive,inactive,inactive,inactive,inactive,inactive,,inactive,inactive,inactive,
Nc1nc(N)c2nc(-c3ccccc3)c(N)nc2n1,,inactive,inactive,inactive,inactive,inactive,inactive,,inactive,,6.68 µM (active),inactive,inactive,7.45 µM (active),26.6 µM (active),
CC(N=C(NC#N)Nc1ccncc1)C(C)(C)C (configuration not stated),,inactive,inactive,inactive,inactive,inactive,inactive,inactive,inactive,inactive,inactive,,inactive,inactive,inactive,
COC(=O)[C@@H](N)Cc1ccc(O)c(O)c1,,inactive,inactive,inactive,inactive,inactive,inactive,inactive,inactive,inactive,inactive,inactive,inactive,inactive,inactive,
CN(C)CC/C=C1\c2ccccc2COc2ccccc21,,inactive,inactive,inactive,inactive,inactive,inactive,,inactive,inactive,inactive,,inactive,inactive,inactive,inactive
OCCN1CCN(CC/C=C2/c3ccccc3Sc3ccc(C(F)(F)F)cc32)CC1,,inactive,inactive,inactive,inactive,inactive,inactive,inactive,inactive,inactive,21.1 µM (active),18.4 µM (active),,,inactive,
Brc1c(NC2=NCCN2)ccc2nccnc12,,inactive,inactive,inactive,inactive,inactive,inactive,,inactive,,inactive,inactive,inactive,inactive,inactive,
COCCOC(=O)C1=C(C)NC(C)=C(C(=O)OC(C)C)C1c1cccc([N+](=O)[O-])c1 (configuration not stated),,inactive,inactive,inactive,inactive,inactive,inactive,,inactive,inactive,,,inactive,inactive,,inactive
CC(C)NCC(O)c1cc(O)cc(O)c1 (configuration not stated),,inactive,inactive,inactive,inactive,inactive,inactive,inactive,inactive,,inactive,,inactive,inactive,inactive,inactive
CC[N+](C)(C)c1cccc(O)c1,,inactive,inactive,inactive,inactive,inactive,inactive,inactive,inactive,,inactive,,inactive,inactive,inactive,inactive
CCC(=O)c1ccc2c(c1)N(CCCN(C)C)c1ccccc1S2,,inactive,inactive,inactive,inactive,inactive,inactive,,inactive,inactive,,,inactive,inactive,inactive,inactive
CCCCNc1c(C(=O)OCC)c(C)nc2c1cnn2CC,,inactive,inactive,inactive,inactive,inactive,inactive,inactive,inactive,inactive,inactive,,inactive,inactive,inactive,inactive

# From PubChem BioAssay (NCATS)
